For two sequences, binding signal results are on record in paper PMC7862700, “An all-to-all approach to the identification of sequence-specific readers for epigenetic DNA modifications on cytosine”.

Common to all, as to test: DAPPL (digital affinity profiling via proximity ligation, sequencing); 10 mM Tris-HCl pH 7.5, 50 mM NaCl, 1 mM DTT, 4% glycerol, room temperature, 30 min; GST-TFs on glutathione beads, 16-mer random dsDNA library, 0.1% formaldehyde crosslink after washing; high values mean tight binding
What all share (conditions): protein: recombinant; tags: N-terminal GST; dsDNA, one strand shown

One assay concerns the target T1, ELK1 (Homo sapiens, UniProt P19419 1-428).
T1 sequence: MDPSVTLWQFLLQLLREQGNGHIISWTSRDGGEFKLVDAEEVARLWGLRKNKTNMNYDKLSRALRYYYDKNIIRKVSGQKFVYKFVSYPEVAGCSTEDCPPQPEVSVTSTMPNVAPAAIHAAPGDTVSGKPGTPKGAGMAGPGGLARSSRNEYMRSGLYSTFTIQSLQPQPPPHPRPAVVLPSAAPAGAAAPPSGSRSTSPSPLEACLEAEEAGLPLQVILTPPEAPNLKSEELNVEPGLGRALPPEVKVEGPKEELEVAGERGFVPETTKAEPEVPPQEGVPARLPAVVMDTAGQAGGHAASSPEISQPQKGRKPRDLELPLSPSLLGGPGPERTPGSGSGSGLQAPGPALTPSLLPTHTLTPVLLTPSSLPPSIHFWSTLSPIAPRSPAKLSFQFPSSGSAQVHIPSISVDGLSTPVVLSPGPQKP
In outline:
(§1)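 Binding signal is given per hexamer as its read frequency for a factor divided by its frequency in the tag-only sample. GST-fused human transcription factors were expressed in yeast, captured on glutathione beads, barcoded with DNA and pooled with that sample, then incubated with 200 nmole of a 16-mer random double-stranded DNA library in Tris/NaCl/DTT/glycerol buffer for 30 min at room temperature. The pools were then washed, crosslinked, proximity-ligated, amplified by PCR and sequenced on an Illumina NextSeq500.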

A further assay deals with T2, GABPA (Homo sapiens, UniProt Q06546 1-454).
T2 sequence: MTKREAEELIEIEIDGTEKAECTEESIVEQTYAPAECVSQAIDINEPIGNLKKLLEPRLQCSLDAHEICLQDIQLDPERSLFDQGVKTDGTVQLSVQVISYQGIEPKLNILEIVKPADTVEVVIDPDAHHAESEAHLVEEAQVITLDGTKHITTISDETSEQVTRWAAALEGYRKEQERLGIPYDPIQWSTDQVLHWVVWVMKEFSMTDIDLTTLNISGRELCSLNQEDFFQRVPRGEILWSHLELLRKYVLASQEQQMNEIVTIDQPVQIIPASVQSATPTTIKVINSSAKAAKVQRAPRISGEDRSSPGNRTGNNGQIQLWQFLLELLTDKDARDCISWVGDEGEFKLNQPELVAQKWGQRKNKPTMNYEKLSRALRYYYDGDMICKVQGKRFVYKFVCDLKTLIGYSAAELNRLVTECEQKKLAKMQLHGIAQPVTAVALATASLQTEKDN
The essentials: as §1

Another assay has as its target ELF1 (Homo sapiens, UniProt P32519 1-619). In outline:
as §1

For a further assay, the target named is T3, ELK3 (Homo sapiens, UniProt P41970 1-407).
T3 sequence: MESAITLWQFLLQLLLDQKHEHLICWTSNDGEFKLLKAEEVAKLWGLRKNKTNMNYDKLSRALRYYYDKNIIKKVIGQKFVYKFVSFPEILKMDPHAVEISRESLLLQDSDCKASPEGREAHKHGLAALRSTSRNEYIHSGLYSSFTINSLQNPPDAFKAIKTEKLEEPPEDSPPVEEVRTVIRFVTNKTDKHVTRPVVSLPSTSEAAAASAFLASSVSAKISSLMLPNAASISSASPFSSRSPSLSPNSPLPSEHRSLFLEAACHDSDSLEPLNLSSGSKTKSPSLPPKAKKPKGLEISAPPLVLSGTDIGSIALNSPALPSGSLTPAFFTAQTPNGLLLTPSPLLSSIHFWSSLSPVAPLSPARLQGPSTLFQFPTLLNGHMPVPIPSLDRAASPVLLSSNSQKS
In outline: as §1

A further assay has as its target T4, FEV (Homo sapiens, UniProt Q99581 1-238).
T4 sequence: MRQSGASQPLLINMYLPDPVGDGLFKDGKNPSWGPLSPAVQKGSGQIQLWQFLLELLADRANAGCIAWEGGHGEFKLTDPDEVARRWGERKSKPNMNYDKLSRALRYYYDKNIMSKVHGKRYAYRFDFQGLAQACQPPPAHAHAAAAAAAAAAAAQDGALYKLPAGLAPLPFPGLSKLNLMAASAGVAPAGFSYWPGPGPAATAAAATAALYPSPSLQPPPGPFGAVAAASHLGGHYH
The essentials: as §1

For another assay, the target named is ELF4 (Homo sapiens, UniProt Q99607 1-663). The essentials:
as §1

The target in a further assay is T5, ELF3 (Homo sapiens, UniProt P78545 1-371).
T5 sequence: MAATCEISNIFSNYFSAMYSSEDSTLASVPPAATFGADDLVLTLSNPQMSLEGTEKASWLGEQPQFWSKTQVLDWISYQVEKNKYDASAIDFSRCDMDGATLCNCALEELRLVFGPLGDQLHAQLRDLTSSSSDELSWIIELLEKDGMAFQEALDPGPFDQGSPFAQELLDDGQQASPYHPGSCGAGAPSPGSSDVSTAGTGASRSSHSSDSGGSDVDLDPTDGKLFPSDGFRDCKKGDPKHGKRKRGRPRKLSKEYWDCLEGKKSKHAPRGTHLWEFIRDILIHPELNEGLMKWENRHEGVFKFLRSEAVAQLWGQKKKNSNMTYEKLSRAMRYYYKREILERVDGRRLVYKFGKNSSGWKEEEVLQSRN
The essentials:
as §1

For another assay, the target named is ETV1 (Homo sapiens, UniProt P50549 1-477). The essentials:
as §1

Another assay has as its target T6, ERF (Homo sapiens, UniProt P50548 1-548).
T6 sequence: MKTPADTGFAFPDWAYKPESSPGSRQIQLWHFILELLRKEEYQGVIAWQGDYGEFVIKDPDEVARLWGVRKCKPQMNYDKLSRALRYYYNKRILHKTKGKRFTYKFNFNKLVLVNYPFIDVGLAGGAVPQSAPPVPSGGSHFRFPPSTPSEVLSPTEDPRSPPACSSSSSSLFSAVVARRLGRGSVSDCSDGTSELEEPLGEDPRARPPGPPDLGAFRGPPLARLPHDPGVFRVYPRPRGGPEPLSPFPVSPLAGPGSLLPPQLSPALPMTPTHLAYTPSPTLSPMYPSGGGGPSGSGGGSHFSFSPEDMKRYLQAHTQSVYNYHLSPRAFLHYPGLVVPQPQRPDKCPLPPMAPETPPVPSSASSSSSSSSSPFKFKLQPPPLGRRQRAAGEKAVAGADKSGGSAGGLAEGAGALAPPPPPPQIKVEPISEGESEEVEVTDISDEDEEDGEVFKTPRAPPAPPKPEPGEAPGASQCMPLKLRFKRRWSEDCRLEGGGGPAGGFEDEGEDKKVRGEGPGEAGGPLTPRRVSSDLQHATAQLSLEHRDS
The essentials: as §1

Another assay has as its target T7, ETV3L (Homo sapiens, UniProt Q6ZN32 1-361).
T7 sequence: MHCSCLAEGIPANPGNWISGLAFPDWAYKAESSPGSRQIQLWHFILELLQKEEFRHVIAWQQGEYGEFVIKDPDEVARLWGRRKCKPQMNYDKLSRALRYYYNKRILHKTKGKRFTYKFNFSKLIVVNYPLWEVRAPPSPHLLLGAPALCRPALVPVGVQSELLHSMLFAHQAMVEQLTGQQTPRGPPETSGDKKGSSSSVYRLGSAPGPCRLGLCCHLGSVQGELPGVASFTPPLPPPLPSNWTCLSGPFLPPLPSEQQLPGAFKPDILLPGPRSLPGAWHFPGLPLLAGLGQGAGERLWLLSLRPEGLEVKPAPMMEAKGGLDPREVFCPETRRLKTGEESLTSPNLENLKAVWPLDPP
The essentials: as §1

For the next assay, the target named is T8, ERG (Homo sapiens, UniProt P11308 1-479).
T8 sequence: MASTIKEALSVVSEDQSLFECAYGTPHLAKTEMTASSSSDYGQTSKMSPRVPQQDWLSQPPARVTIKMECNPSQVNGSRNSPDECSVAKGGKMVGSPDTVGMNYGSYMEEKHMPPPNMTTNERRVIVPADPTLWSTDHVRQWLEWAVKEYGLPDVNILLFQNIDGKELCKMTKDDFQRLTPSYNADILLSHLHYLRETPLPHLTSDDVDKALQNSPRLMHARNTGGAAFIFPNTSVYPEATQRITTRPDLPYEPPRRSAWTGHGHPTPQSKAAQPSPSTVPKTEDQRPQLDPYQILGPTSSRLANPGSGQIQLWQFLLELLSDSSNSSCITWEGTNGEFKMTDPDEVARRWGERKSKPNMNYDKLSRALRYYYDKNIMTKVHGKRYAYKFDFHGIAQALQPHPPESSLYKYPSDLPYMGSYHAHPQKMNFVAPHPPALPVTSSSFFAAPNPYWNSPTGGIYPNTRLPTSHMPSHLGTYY
In outline:
as §1

Another assay deals with T9, ELK4 (Homo sapiens, UniProt P28324-2 1-405).
T9 sequence: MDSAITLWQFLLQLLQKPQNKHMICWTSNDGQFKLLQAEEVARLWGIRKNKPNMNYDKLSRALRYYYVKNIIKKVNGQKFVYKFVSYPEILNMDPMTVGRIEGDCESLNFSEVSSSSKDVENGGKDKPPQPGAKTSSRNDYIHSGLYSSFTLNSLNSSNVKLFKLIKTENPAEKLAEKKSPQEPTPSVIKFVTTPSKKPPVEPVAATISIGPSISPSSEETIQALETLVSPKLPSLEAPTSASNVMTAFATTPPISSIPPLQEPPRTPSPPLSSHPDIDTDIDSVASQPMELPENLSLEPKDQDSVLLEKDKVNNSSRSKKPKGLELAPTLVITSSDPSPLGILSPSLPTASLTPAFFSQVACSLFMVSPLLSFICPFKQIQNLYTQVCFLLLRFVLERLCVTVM
In outline:
as §1

The next assay concerns the target T10, ETS2 (Homo sapiens, UniProt P15036 1-469).
T10 sequence: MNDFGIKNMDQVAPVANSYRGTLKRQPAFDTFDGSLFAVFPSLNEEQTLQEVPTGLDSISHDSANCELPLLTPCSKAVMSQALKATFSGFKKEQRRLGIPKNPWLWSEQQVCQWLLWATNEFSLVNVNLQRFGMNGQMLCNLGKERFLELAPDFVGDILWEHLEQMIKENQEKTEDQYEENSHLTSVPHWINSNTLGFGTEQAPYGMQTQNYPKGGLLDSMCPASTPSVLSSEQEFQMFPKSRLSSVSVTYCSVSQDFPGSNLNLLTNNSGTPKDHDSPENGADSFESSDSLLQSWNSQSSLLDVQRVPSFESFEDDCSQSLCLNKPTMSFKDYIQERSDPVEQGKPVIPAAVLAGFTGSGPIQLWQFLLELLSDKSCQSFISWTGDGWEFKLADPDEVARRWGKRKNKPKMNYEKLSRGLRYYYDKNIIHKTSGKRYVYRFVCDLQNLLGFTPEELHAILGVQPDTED
The essentials: as §1

Chain of ELF4 (Q99607 whole entry): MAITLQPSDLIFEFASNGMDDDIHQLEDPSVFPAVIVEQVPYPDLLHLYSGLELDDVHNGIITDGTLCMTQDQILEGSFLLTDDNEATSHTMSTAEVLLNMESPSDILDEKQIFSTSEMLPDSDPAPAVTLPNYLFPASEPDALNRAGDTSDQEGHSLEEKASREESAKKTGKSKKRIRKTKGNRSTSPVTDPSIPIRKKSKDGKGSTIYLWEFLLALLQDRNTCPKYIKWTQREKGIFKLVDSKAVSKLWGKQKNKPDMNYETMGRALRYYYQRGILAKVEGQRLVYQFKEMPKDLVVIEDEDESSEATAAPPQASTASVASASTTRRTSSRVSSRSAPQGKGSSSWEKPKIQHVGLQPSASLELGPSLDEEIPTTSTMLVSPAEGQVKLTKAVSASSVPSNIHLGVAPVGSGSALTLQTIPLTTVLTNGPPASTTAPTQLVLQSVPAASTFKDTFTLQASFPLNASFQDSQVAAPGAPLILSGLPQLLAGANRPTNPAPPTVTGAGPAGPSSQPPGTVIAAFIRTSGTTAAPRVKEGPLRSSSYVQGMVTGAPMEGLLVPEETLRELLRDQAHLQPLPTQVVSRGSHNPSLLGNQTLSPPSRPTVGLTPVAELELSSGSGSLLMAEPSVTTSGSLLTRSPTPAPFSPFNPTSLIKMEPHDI
Chain of ETV1 (P50549 whole entry): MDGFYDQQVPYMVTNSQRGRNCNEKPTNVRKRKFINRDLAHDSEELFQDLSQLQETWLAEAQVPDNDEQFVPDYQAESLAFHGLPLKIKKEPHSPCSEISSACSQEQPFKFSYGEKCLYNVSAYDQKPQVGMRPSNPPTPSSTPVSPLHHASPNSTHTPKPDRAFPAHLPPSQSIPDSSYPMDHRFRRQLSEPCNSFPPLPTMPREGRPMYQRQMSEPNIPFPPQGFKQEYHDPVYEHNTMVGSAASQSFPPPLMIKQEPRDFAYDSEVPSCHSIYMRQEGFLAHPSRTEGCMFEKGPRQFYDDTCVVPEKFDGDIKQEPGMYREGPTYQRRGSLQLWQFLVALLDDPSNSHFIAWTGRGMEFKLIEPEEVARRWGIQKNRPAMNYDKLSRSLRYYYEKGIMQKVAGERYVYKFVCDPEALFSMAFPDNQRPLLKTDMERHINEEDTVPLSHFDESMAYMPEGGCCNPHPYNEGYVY
Chain of ELF1 (P32519 whole entry): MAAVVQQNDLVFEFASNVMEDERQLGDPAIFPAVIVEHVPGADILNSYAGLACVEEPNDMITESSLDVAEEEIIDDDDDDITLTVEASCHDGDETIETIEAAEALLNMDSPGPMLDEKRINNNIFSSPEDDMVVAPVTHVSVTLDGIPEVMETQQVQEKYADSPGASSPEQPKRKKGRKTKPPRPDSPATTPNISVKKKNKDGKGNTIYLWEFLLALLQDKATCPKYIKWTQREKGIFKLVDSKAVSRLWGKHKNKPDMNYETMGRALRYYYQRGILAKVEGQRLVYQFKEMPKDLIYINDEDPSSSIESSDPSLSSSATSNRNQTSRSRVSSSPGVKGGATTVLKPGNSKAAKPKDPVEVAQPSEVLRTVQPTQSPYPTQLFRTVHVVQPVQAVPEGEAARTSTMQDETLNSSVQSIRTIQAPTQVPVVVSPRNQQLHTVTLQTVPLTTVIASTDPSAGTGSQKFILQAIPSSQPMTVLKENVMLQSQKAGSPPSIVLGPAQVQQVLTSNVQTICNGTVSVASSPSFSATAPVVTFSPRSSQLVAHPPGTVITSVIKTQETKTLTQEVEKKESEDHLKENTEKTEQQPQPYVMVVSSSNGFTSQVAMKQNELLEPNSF

For the sequence CATCAA, the binding signal in the assay with ELK1 is 1.01 fold enrichment (6-mer frequency, TF over GST control); with GABPA it was 1.03 fold enrichment (6-mer frequency, TF over GST control); with ELF1, 1.03 fold enrichment (6-mer frequency, TF over GST control); in the assay with ELK3 it was 1.07 fold enrichment (6-mer frequency, TF over GST control); in the assay with FEV it was 1 fold enrichment (6-mer frequency, TF over GST control); with ELF4 it was 1.05 fold enrichment (6-mer frequency, TF over GST control). Further, the binding signal is 1.03 fold enrichment (6-mer frequency, TF over GST control) with ELF3; 1.01 fold enrichment (6-mer frequency, TF over GST control) with ETV1; 1.02 fold enrichment (6-mer frequency, TF over GST control) with ERF; 1.08 fold enrichment (6-mer frequency, TF over GST control) in the assay with ETV3L.
As for CAATGA, the binding signal with ELK1 was 1.04 fold enrichment (6-mer frequency, TF over GST control); with GABPA, 1.05 fold enrichment (6-mer frequency, TF over GST control); with ERG, 1.03 fold enrichment (6-mer frequency, TF over GST control); in the assay with ELF1 it was 1.06 fold enrichment (6-mer frequency, TF over GST control); with ELK3, 1.04 fold enrichment (6-mer frequency, TF over GST control); with ELF4 it was 1.01 fold enrichment (6-mer frequency, TF over GST control). The binding signal with ELK4 is 1.12 fold enrichment (6-mer frequency, TF over GST control); in the assay with ELF3 it was 1.15 fold enrichment (6-mer frequency, TF over GST control); with ETV1, 1.01 fold enrichment (6-mer frequency, TF over GST control); in the assay with ERF, 1.06 fold enrichment (6-mer frequency, TF over GST control); with ETS2, 1.03 fold enrichment (6-mer frequency, TF over GST control).
